Assay results: PubChem BioAssay AID1986 (Sanford-Burnham Center for Chemical Genomics, 2009)
The campaign covered roughly 290,000 compounds. About 890 (0.31%) were called active. This is one part of a sample in which actives are shown more often than they occur. Cut-off read from the data, not from the text of the source: active = inhibition mostly above about 52% (no sharp cut-off); inactive = mostly below about 76%.

Assay: cell-free HIV fusion peptide-binding blockers – biochemical, uHTS, fluorescence dequenching, primary screen (AID 1986)
Details: 30 min, stronger effect = higher value
[1] = measured here: repeat confirmation average inhibition, at 18.6 µM

Question: Which inhibition (at 20 µM) does the source give for NC(=O)c1cc2ccccc2o/c1=N\NC(=O)c1ccncc1 here?
Answer: The inhibition was -1.9% (inactive).

Question: Which inhibition (at 20 µM) does the source give for O=C(c1cscn1)N1CCCC(N2CCN(c3ccc(F)cc3)CC2)C1 (centres undefined) here?
Answer: The inhibition was -1.2% (inactive).

Question: For CC1=CN2C(=N)/C(=C/c3ccc(C)o3)C(=O)N=C2S1, which inhibition (at 20 µM) is on record?
Answer: Its inhibition is 5.4% (inactive).

Question: For O=C(OCc1ccccc1)c1cnc(Cl)c(Cl)c1, which inhibition (at 20 µM) is on record?
Answer: Its inhibition is -1.7% (inactive).

Question: With CS(=O)(=O)C1=NN2C(=N)/C(=C\c3ccc(OC(=O)c4ccco4)cc3)C(=O)N=C2S1 as the compound, how does the inhibition (at 20 µM) read?
Answer: Its inhibition is 47.6% (inactive).

Question: Which inhibition (at 20 µM) does the source give for O=C(N/N=C/c1sc2ccccc2c1O)c1ccccc1 here?
Answer: Its inhibition is 95% (active).

Question: Which inhibition (at 20 µM) does the source give for COc1cc(/C=C2/C(=N)N3C(=NC2=O)SN=C3S(=O)(=O)C(C)C)ccc1OC(=O)c1ccco1 here?
Answer: The inhibition was 37.9% (inactive).

Question: For CCCN(CCC)S(=O)(=O)c1ccc(C(=O)OCCN2C(=O)c3cccc4c(N5CCOCC5)ccc(c34)C2=O)cc1, which inhibition (at 20 µM) is on record?
Answer: Its inhibition is 63.4% (active).

Question: Which inhibition (at 20 µM) does the source give for C=CCN(C(=O)CN1CCCCC1)c1nc(-c2ccccc2)cs1 here?
Answer: The inhibition was -1.5% (inactive).

Question: With O=C(Nc1ccccc1)c1ccccc1NS(=O)(=O)c1ccc(Cl)s1 as the compound, how does the inhibition (at 20 µM) read?
Answer: The inhibition was 28.5% (inactive).

Question: With CC1=CC(=O)c2ccccc2C1=O as the compound, how does the inhibition (at 20 µM) read?
Answer: The inhibition was -2.1% (inactive).

Question: Which inhibition (at 20 µM) does the source give for CCN1CCN(c2c(/C=C3\SC(=S)N(Cc4ccco4)C3=O)c(C)c(C#N)c(=O)n2C)CC1 here?
Answer: Its inhibition is 89.4% (active).

Question: And the inhibition [1]?
Answer: Its inhibition is 167%.

Question: For O=C(CCCN1C(=O)/C(=C\c2ccco2)SC1=S)Nc1ccc(O)cc1C(=O)O, which inhibition (at 20 µM) is on record?
Answer: Its inhibition is 72% (inactive).

Question: And the inhibition [1]?
Answer: Its inhibition is 13%.

Question: Which inhibition (at 20 µM) does the source give for O=S(=O)(NCc1ccccc1F)NCc1ccccc1F here?
Answer: The inhibition was -1.9% (inactive).

Question: Which inhibition (at 20 µM) does the source give for CCCN(CCC)Cc1cc2ccccc2c2c1COC2 here?
Answer: The inhibition was 1.9% (inactive).

Question: For O=C(NNC(=S)NC1CCCCC1)c1ccccc1O, which inhibition (at 20 µM) is on record?
Answer: Its inhibition is 3.3% (inactive).

Question: Which inhibition (at 20 µM) does the source give for O=C(NCC1CCCO1)Nc1cc(Cl)cc(Cl)c1 (centres undefined) here?
Answer: Its inhibition is 0.7% (inactive).

Question: With COC(=O)C[n+]1cccc2ccccc21 as the compound, how does the inhibition (at 20 µM) read?
Answer: The inhibition was 78.3% (active).

Question: What about the inhibition [1] of the same compound?
Answer: Its inhibition is 65.6%.

Question: With COc1cccc(-c2nc(Cc3ccc(OC)c(OC)c3)no2)c1 as the compound, how does the inhibition (at 20 µM) read?
Answer: Its inhibition is 2.1% (inactive).

Question: For O=C(NCc1ccccc1Cl)NCc1ccccc1Cl, which inhibition (at 20 µM) is on record?
Answer: Its inhibition is 1% (inactive).

Question: With CCCN1CC=C2C(C#N)=C(N)C(C#N)(C#N)C(c3cccc(OC)c3OC)C2C1 (centres undefined) as the compound, how does the inhibition (at 20 µM) read?
Answer: The inhibition was 67.5% (active).

Question: For Cc1[nH]c2ccccc2c1C(=O)C(=O)NCCc1c[nH]c2ccccc12, which inhibition (at 20 µM) is on record?
Answer: The inhibition was 0.7% (inactive).

Question: Which inhibition (at 20 µM) does the source give for N=C1/C(=C/c2coc3ccccc3c2=O)C(=O)N=C2SC(c3ccco3)=NN12 here?
Answer: The inhibition was 114% (active).

Question: Which inhibition (at 20 µM) does the source give for CCOc1cc(/C=N/NC(=O)Cc2ccc(C(F)(F)F)cc2[N+](=O)[O-])c(Br)cc1OC here?
Answer: The inhibition was 0.7% (inactive).

Question: Which inhibition (at 20 µM) does the source give for O=C1S/C(=C\c2ccccc2)C(=O)N1CC(O)Cn1c2ccccc2c2ccccc21 (centres undefined) here?
Answer: The inhibition was 0.2% (inactive).

Question: For COc1ccc2nc3cc(Cl)ccc3c(C#N)c2c1, which inhibition (at 20 µM) is on record?
Answer: Its inhibition is 3.4% (inactive).

Question: With Cc1ccc(C(=O)N2CCCC(Nc3cccc(F)c3)C2)cc1N1CCNC1=O (centres undefined) as the compound, how does the inhibition (at 20 µM) read?
Answer: Its inhibition is 0% (inactive).

Question: Which inhibition (at 20 µM) does the source give for CSC1=NSC2=NC(=O)/C(=C\c3cccs3)C(=N)N12 here?
Answer: Its inhibition is 45.4% (inactive).

Question: Which inhibition (at 20 µM) does the source give for O=C(Nc1ccc(N2CCOCC2)cc1)C1(S(=O)(=O)c2ccccc2)CC1 here?
Answer: The inhibition was -1.1% (inactive).

Question: Which inhibition (at 20 µM) does the source give for COc1ccc(O)c(/C=c2/sc3nc4cc(C)c(C)cc4n3c2=O)c1 here?
Answer: The inhibition was -3.1% (inactive).

Question: With C=C1CN(CC(=O)OC)S(=O)(=O)c2ccccc21 as the compound, how does the inhibition (at 20 µM) read?
Answer: The inhibition was 0.8% (inactive).
